ELG1 genotoxic – inducers of genotoxicity in HEK293T ELG1-luciferase cells; HEK293T ELG1-luciferase reporter, luminescence, 16 h; Potency, µM (titrated, usually from 46 µM), for the others: at the top dose activity change, positive = activation, usual class: activators; 1.3% of 330,000 active; AID 504466; further: % of control where 0% means no effect; nearly all actives have a fitted effect of over 60% in size
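Reporter readout depends on ELG1 protein level, which increases with genetic stress. After 16 hr compound exposure at 37 °C, luciferase activity was quantified using ONE-Glo.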
SMN2 splice up – SMN2 splice variant enhancement. 2.8% of 210,000 active. HEK293 SMN2-luciferase splicing reporter, luminescence, 30-36 h. AID 1458. Potency, µM (doses to about 46.1 µM), for the others: at the highest dose activity change, positive = activation, usual class: activators; further: % of control where 0% means no effect; nearly all actives have a fitted effect of over 55% in size
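qHTS luciferase splicing reporter: luminescence rises when SMN2 exon 7 is included in transfected HEK293 cells. Compound exposure lasted 30-36 h at 37C, with 4.5 mM final sodium butyrate as control, followed by a ONE-Glo read.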
NPC1 promoter act – activates the NPC1 promoter | Huh7 NPC1 promoter luciferase reporter, 24 h | Potency, µM (series often up to 9.22 µM), inactives show at the top dose activation, hits mostly activators | 2.4% of 320,000 active | AID 485313; further: % of control where 0% means no effect; nearly all actives have a fitted effect of over 60% in size
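Readout is luciferase luminescence, reflecting NPC1 promoter activation in stably transfected Huh7 cells after 24 h compound exposure at 37 °C in reduced-serum medium with 10% FBS.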
Rab9 promoter act – activators of Rab9 promoter; Huh7 Rab9 promoter-luciferase reporter, luminescence, 24 h; Potency, µM (titrated, usually from 9.22 µM), inactives show top-dose activation, negative = inhibition, hits mostly activators; 2.8% of 320,000 active; further: % of control where 0% means no effect; nearly all actives have a fitted effect of over 60% in size
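Stable Rab9-luc Huh7, 1500 cells/well, 2 h settle; cmpd in DMSO, 24 h, 37 °C/5% CO2; luciferase reagent 10 min RT; luminescence.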
ELG1 repair inh – ELG1-dependent DNA repair inhibition | HEK293T ELG1-luciferase reporter, luminescence, 16 h; DNA damage induced by 5-fluorouridine | Potency, µM (highest dose often 46.1 µM), for the others: at the highest dose activity change, negative = inhibition, actives largely listed as inhibitors | 2.3% of 330,000 active | AID 504467; further: on the % scale 0 is the no-effect control and ±100 the full control effect; nearly all actives have a fitted effect of over 55% in size
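Quantitative HTS, concentration-response format. 2,000 cells/well co-treated with 5-fluorouridine and compound, 16 hr in 5% CO2 at 37 °C; ONE-Glo luminescence read after 30 min.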
FLuc counter – counter-screen for miR-21 project: firefly luciferase inhibitors or activators | 6.9% of 360,000 active | P08659 | Potency, µM (doses to about 57.5 µM), for the others: top-dose activity change, negative = inhibition, hits mostly inhibitors | purified FLuc, Km substrates, luminescence inhibition;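 further: plate controls were vehicle for no effect and reference inhibitor for full effect; nearly all actives have a fitted effect of over 55% in size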
Target sequence (P08659 whole entry, looked up): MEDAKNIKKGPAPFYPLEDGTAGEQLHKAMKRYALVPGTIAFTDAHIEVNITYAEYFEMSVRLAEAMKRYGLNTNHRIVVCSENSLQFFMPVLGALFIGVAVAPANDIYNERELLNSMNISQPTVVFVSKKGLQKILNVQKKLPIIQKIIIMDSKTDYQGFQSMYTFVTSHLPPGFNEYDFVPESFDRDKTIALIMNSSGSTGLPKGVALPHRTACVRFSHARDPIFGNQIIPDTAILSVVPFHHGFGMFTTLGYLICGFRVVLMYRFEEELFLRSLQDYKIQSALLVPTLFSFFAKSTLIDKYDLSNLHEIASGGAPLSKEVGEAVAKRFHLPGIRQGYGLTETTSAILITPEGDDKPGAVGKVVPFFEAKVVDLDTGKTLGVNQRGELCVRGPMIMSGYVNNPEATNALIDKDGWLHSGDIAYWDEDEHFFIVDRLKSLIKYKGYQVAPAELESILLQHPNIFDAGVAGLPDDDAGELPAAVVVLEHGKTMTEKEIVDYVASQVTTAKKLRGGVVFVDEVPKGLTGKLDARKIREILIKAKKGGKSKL
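Purified P. pyralis luciferase (10nM final) with 10uM D-luciferin and 10uM ATP (Km levels) in 50mM Tris acetate pH 7.5, 10mM Mg acetate, 0.01% Tween-20, 0.05% BSA; qHTS 6-point titration, ~60 µM downward; luminescence read.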
Starred values were filed as active, the others as inactive; ? = inconclusive; . = no result given. This is a sample that favours compounds with a hit; in the whole collection about 9.2% have one here. The call rests on the fitted dose curve; in most records, active means well fitted curve in the direction sought with a large enough effect; inconclusive means small, poorly fitted or top-dose-only effect, or another doubt; inactive means no such curve, though single readings can be large; an effect the other way counts as inactive or inconclusive. Potency means the concentration at half of the fitted maximal effect.

SMILES	ELG1 genotoxic	SMN2 splice up	NPC1 promoter act	Rab9 promoter act	ELG1 repair inh	FLuc counter
COc1ccccc1CNC(=O)CS(=O)(=O)Cc1ccccc1	6%	.	0%	2%	17%	1%
Cc1cc(C)cc(OCC(=O)Nc2ccc(-c3nc4ccccc4o3)cc2)c1	.	6.3µM*	.	.	.	3%
O=C(O)c1cccc(NC(=O)c2ccc(N3C(=O)c4ccc(C(=O)Nc5cccc(C(=O)O)c5)cc4C3=O)cc2)c1	0%	.	17%	?	-11%	27µM*
COC(=O)c1ccc(NC(=O)Nc2ccc(F)cc2F)cc1	?	20µM*	?	3.5µM*	?	7.6µM*
CC1(c2nnc(-c3ccncc3)o2)CC(c2ccc([N+](=O)[O-])cc2)=NO1 (stereo not given)	-8%	.	-1%	-11%	21µM*	1%
CN(C)/C=C/C(=O)/C=C/c1ccc(Cl)cc1Cl	?	20µM*	2.2µM*	1µM*	?	12µM*
O=C1c2ccccc2C(=O)N1Cc1cc(-c2ccccc2)no1	-1%	-77%	0%	-7%	7%	-12%
COc1ccc(-c2[nH]ncc2CN2CCCO2)cc1F	3%	.	-4%	2%	1%	0%
CCCCOc1ccc(/C=N/Nc2cc(N3CCOCC3)nc(C)n2)cc1	-7%	.	-11%	-1%	?	?
COC(=O)C1CCN(C(=O)c2oc3c(Cl)cc(C)cc3c2C)CC1	?	.	0.79µM*	0.63µM*	?	11µM*
Cc1cc(C)c(NC(=O)C2C3/C=C\CCCCC32)c(C)c1 (stereo not given)	5%	15%	20%	?	18%	1%
CN(C)CCCNC(=O)c1cc(C(=O)c2c(Cl)cccc2Cl)c[nH]1	-7%	.	-3%	1%	1%	0%
Cc1cc(=O)n2nc(-c3ccc(C(F)(F)F)cc3)sc2n1	4µM*	11µM*	?	?	?	?
O=C(Cc1ccc(F)cc1)NCc1ccc2c(c1)CCN2C(=O)c1ccc(F)cc1	.	.	.	.	.	4%
Cc1cc(NC(=O)CSc2nc3cc(C(=O)NCCCOC(C)C)ccc3c(=O)n2Cc2ccco2)no1	9%	-11%	-3%	2%	?	-4%
CC(=O)Nc1ccc(C)cc1	4%	0%	0%	1%	0%	0%
O=C1CCCN1C(=O)CSc1nnnn1-c1ccccc1	0%	.	1%	-4%	7%	-2%
Cc1ccc(NC(=O)CN2C(=O)CC(c3ccco3)Sc3ccccc32)cc1Cl (stereo not given)	.	-5%	.	.	.	-14%
COc1ccc(S(=O)(=O)N/N=c2\oc3c(OC)cccc3cc2S(=O)(=O)c2ccc(C)cc2)cc1OC	15%	-3%	-4%	2%	?	-14%
COc1ccc(NC(=O)CSCc2cc(=O)c3cc(Cl)ccc3[nH]2)cc1	.	.	.	.	.	-8%
O=C1NC[C@@H](c2ccccc2)OC(=O)[C@@H](Cc2ccc(F)cc2)C/C=C\C[C@@H]1CC(=O)N(CCO)Cc1ccccc1	-7%	.	.	.	21µM*	.
COc1ccc(Cn2cc(C(=O)c3ccc(Cl)cc3)c(=O)c3cc4c(cc32)OCO4)cc1	.	-56%	.	.	.	-1%
Cc1ccc(C(=O)Nc2cccc(-c3ccc(N4CCOCC4)nn3)c2)cc1C	?	.	?	2.8µM*	?	2.1µM*
Cc1ccc(C)c(OCC(=O)O/N=C(\N)c2cccnc2)c1	4%	.	-1%	11%	?	-18%
CCCOc1nc(SCCC)nc2c1cnn2-c1ccccc1	2%	.	-3%	-2%	7%	4%
O=C(Nc1cccc(S(=O)(=O)N2CCCCCC2)c1)c1cncc(Br)c1	-12%	.	.	.	?	.

Compound activity from PubChem BioAssay.
